Tau fil binding – binders of human tau filaments; P10636; recombinant tau filaments, thioflavin S fluorescence, 15 h; filaments grown with octadecylsulfate alongside compound; Potency, µM (doses to about 57.1 µM); hit rate 2% among 71,000;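 also: actives lower thioflavin S fluorescence by blocking filaments or displacing dye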
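Tau 2 uM in ThS buffer dispensed; compound added; 60 uM ODS added (finals 1 uM tau, 30 uM ODS); 15 h 37 C; fluor ex450/em510.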
ERK AVP block – blocks ERK signaling stimulated by vasopressin | HEK293-V1b, vasopressin-stimulated pERK AlphaScreen | Potency, µM (doses to about 57.5 µM), usual class: inhibitors | hit rate 0.99% among 72,000; also: nearly all actives have a fitted effect of over 55% in size
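HEK293 cells stably expressing V1b receptor, preincubated 30 min at 37 °C with compound, then stimulated 5 min with 25 nM vasopressin. Phospho-ERK by AlphaScreen SureFire after 5 h RT; normalized to DMSO and vasopressin; AC50 by Hill fit.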
CRE-bla Fsk – alters forskolin-stimulated CRE reporter signaling in CHO cells | CHO CRE-bla reporter (cAMP response element driving beta-lactamase), forskolin EC10, beta-lactamase ratio | Potency, µM (doses to about 38.2 µM), actives largely listed as activators | AID 662 | hit rate 2.5% among 71,000; active = well fitted activation curve with a large enough effect in the signal ratio, with a control signal flat, not every such curve was filed as active; inconclusive = small, poorly fitted or top-dose-only effect, or effect the other way, or a change in a side signal; the % refers to the signal ratio
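Forskolin analogue NKH 477 at EC10 stimulated CRE-driven beta-lactamase in CHO cells alongside compound dilution series. Beta-lactamase was measured with CCF4, excitation 405 nm, emission ratio 460/530 nm.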
TSHR agonist – TSH receptor (human) agonism. HEK293-CNG-TSHR cells (CNG channel as cAMP sensor), membrane potential dye, cAMP. AID 926. Potency, µM (highest dose often 57.1 µM), usual class: activators. hit rate 0.48% among 73,000. P16473; active = well fitted activation curve with a large enough effect in the main read-out, with a control signal flat, not every such curve was filed as active; inconclusive = small, poorly fitted or top-dose-only effect, or a change in a side signal; inactive = no such curve, though single readings can be large or run the other way; reference of the percent scale not stated here;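 also: the control signal comes from parental cells without the receptor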
Target sequence (P16473 whole entry, looked up): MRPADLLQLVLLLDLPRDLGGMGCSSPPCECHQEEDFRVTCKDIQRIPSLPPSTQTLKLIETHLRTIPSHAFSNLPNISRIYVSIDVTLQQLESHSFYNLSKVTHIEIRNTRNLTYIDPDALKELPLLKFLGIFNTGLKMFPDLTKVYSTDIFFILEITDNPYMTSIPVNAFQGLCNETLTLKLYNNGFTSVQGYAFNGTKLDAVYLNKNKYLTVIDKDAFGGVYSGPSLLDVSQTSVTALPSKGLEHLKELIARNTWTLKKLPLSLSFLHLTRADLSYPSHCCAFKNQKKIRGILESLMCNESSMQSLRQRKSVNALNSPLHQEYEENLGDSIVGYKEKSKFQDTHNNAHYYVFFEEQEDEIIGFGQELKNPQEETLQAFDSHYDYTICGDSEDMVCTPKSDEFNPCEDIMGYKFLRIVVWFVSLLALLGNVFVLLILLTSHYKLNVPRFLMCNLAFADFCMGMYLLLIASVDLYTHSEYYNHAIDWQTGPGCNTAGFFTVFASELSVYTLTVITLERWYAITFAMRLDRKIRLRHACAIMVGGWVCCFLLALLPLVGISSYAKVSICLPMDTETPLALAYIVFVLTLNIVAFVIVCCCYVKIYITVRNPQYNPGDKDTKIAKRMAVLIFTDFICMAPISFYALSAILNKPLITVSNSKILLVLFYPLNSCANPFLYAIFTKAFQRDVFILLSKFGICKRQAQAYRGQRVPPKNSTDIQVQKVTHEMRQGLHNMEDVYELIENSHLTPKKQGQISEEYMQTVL
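HEK 293 cells stably expressing TSHR and a cAMP-gated CNG channel; parental CNG-only cells as counterscreen. Cells preloaded 60 min with membrane potential dye plus 100 uM RO 20-1724, then compound 30 min; fluorescence read at 590 nm.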
HEK293 cAMP ctrl – raises cAMP in parental HEK293 cells, TSHR agonist counter-screen. parental HEK293 CNG cAMP sensor, membrane potential fluorescence. Potency, µM (top dose mostly 57.1 µM), most hits filed as activators. hit rate 2.5% among 73,000; also: nearly all actives have a fitted effect of over 55% in size
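Parental HEK 293 cells stably expressing a cAMP-gated CNG channel were loaded with membrane potential dye containing 100 uM RO 20-1724 for 60 min. Compound added for 30 min; depolarization read as fluorescence intensity at 590 nm.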
A number is an active result; . = inactive; ? = inconclusive; / = no result given; ! = not active in a repeat; [ ] = another dose, or the depositor's remark. This is a sample that favours compounds with a hit; in the whole collection about 7.6% have one here. Unless noted, calls follow the shape of the dose curve; as a rule, active = well fitted curve in the direction sought with a large enough effect; inconclusive = small, poorly fitted or top-dose-only effect, or another doubt; inactive = no such curve, though single readings can be large; an effect the other way counts as inactive or inconclusive.

SMILES | Tau fil binding | ERK AVP block | CRE-bla Fsk | TSHR agonist | HEK293 cAMP ctrl
Cn1c(N)nc2c(nc(OCc3ccccc3)n2[C@@H]2O[C@H](CO)[C@@H](O)[C@@H]2O)c1=O | .[11.4 µM] | .[11.5 µM] | .[7.6 µM] | .[11.4 µM] | .[11.4 µM]
Cc1ccc(S(=O)(=O)N2CCN(CCO)CC2)cc1-c1nnc2c3ccccc3c(C)nn12 | . | . | ? | 16µM | .
COc1ccc(-c2cc(=O)c3cc(OC)ccc3o2)cc1 | / | . | / | / | /
COc1cc(-c2nc(-c3ccc(Br)o3)no2)cc(OC)c1OC | . | . | 2.51µM | . | .
CCNc1ncc2nc(-c3cc(F)cc(F)c3)c(=O)n(CCC#N)c2n1 | . | . | ? | . | .
CCOCC(=O)Nc1cc(C(=O)OC)ccc1C(=O)OC | . | . | . | . | .
CN(Cc1ccco1)c1ncnc2ccc(-c3cccc(C#N)c3)cc12 | . | . | ? | . | .
CCCCNc1nc(C)nc2c1nc(-c1ccccc1)n2CC(C)(C)CN(C)C | . | . | . | ? | 32µM
COc1cccc(-c2nn(C)c3sc(C(=O)NCc4ccc(C)o4)cc23)c1 | . | . | 6.3µM | / | .
COCCN(CCOC)c1nc(C)nc2c1nc(-c1ccccc1)n2CCCN1CCCCC1C (stereo not given) | . | . | . | / | .
CCOC(=O)C(C)Sc1nc(-c2ccco2)cc(C(F)(F)F)c1C#N (stereo not given) | 20µM | . | . | ? | ?
CC(=O)OC[C@@H]1O[C@H](C/C=N\O[C@@H](C)CN2CCCc3nc(C)c(C)cc32)C=C[C@@H]1OC(C)=O | / | .[11.5 µM] | / | .[11.4 µM] | .[11.4 µM]
c1ccc(C2=NN[C@@H]3c4ccccc4-c4ccccc4N3C2)cc1 | 3.98µM | ? | .[7.6 µM] | .[11.4 µM] | .[11.4 µM]
CC1(C)CCC[C@]2(C)C3CC(=O)O[C@@]3(C)CC[C@H]12 (stereo not given in full) | / | . | / | / | /
O=C(c1cc2ncc(Br)cn2n1)N1CCOCC1 | .[11.4 µM] | . | ? | / | .[11.4 µM]
Cc1ccc(S(=O)(=O)N2CCN(C(=O)N(C)C)CC2)cc1C | . | . | . | / | .
COc1ccc2oc(-c3ccc(O)cc3)cc(=O)c2c1 | ? | 40µM | 16µM | ? | ?
O=c1c(-c2cccs2)nc2cncnc2n1C1CC1 | . | . | ? | ? | ?
CCOC(=O)c1ccc(NC(=O)c2cc3ccccc3o2)cc1 | . | 31.6µM | . | ? | 25.1µM
CC1(N)CCC(C(C)(C)N)CC1 (stereo not given) | . | . | . | . | .
COc1ccc(-c2cc(CCCC(=O)NCc3ccccn3)no2)cc1 | . | . | . | . | .
CCOC(=O)/C(C#N)=C1/C=Cc2ccccc2N1CC | 16µM | ? | ? | . | .
CCNc1ncc2nc(-c3cccc(C#N)c3)c(=O)n(CCC#N)c2n1 | . | . | 2.51µM | . | .
CCc1cc(C(C)=O)c(O)cc1OCCCCCC(C)(C)c1nn[nH]n1 | / | . | / | ? | 20µM
COCCOc1ccc(C(F)(F)F)cc1Nc1nc2ccccc2o1 | . | . | ? | 12.6µM | .
SMILES | Tau fil binding | ERK AVP block | CRE-bla Fsk | TSHR agonist | HEK293 cAMP ctrl
CC(=O)OCC(=O)[C@]1(O)C(OC(C)=O)CC2C3CCC4=CC(=O)C=C[C@@]4(C)[C@]3(F)C(O)C[C@]21C (stereo not given in full) | / | . | / | / | /
CCN=c1scc(-c2ccc3c(c2)NC(=O)CO3)n1N=C1CCCC1 | 13µM | ? | ? | . | .
CC(C)CCn1c(SCC#N)nc2c(sc3ccccc32)c1=O | . | . | 0.4µM | ? | ?
COc1ccccc1N1CCN(c2nc(C)nc3c2oc2ccccc23)CC1 | . | ? | 1.58µM | ? | 25.1µM
Cc1c2c(nc3c(C(=O)NC4CC4)cnn13)CCCC2 | . | . | 13µM | / | .
CCN(CC)c1ccc(NC(=O)c2cccc(C)c2OC)c(C)c1 | 25.1µM | 25.1µM | ? | . | .
COc1ccc(C2=NOC(C(=O)Nc3ccc(C(C)=O)cc3)C2)cc1OC (stereo not given) | . | . | ? | . | .
CCSc1nc2cc(C(=O)OC)ccc2c(=O)n1CC | . | . | ? | ? | ?
O=C(CSc1ncnc2sc3c(c12)CCCCC3)NCc1ccco1 | . | . | 13µM | ? | ?
O=c1c(-c2cccs2)nc2cnc(N3CCOCC3)nc2n1-c1ccccc1 | . | . | ? | . | .
